# Data as given in PubChem BioAssay.
# Calls of active or inactive are those of the source. Unless noted, how the calls were made is not given here.
# Columns and labels:
# [1] = compounds altering circadian rhythm period length – cell-based, LOPAC library, luminescence reporter (AID 2774); conditions: circadian reporter cells, at 7 µM, actives lie on both sides;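 further: values are relative to mean of DMSO wells on each plate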
# [2] = tested on: Hepatitis C virus NS3 helicase; test: blockers of NS3h binding to ssDNA – biochemical, fluorescence polarization, LOPAC1280 library, primary screen (AID 687035; in the data active means inhibition above about 37%); conditions: Purified HCV NS3 helicase, Cy5-dT15 ssDNA binding fluorescence polarization; stronger effect = higher value; concentration not given here
# [3] = compounds altering Cy5-DNA-NS3h complex signal – biochemical, LOPAC1280, artefact control for HCV NS3 helicase inhibitor project (AID 687037); conditions: Cy5-DNA-NS3h complex fluorescence interference counterscreen
# [4] = viability loss with induced miR-34 in A549 – imaging, A549 dox-inducible miR-34, nuclei and caspase counts, primary screen (AID 1347080;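 active means compounds whose cell count with miR-34 switched on is under 0.7 times the count with it off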); conditions: A549 miR-34 inducible, Hoechst nuclei count, 48 h
# [5] = blockers of cellular phospholipid synthesis – cell-based, LOPAC library, screen 4, primary screen (AID 1347384); conditions: animal cells, phospholipid biosynthesis inhibition screen; at 10 µM
# [6] = galactose survival enhancers in mitochondrial complex I cybrids – cell-based, galactose medium, ATP luminescence, primary screen (AID 1645843;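 active means z-score of at least 1.8 in each of two replicates, scored against plate mean and spread of sample wells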;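 further: positive z means more ATP and so rescue of galactose-driven cybrid death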); conditions: complex I mutant cybrid cells, 72 h, stronger effect = higher value
# [7] = stronger effect = lower value, cell number ratio, induced over uninduced
# [8] = measured here: relative caspase fold change +Dox/-Dox
# [9] = measured here: total cells with miR-34 induction, stronger effect = lower value
# [10] = measured here: total cells without miR-34 induction
SMILES,period change [1],inhibition [2],fluorescence ratio (interference) [3],"fold change [4, 7]","fold change [4, 8]","cell count [4, 9]","cell count [4, 10]",outcome [5],z-score [6]
CN1CC(O)C(O)C(O)C1CO (configuration not stated),0.06 h (inactive),-3% (inactive),1 (inactive),0.95 (inactive),1.01,10300,10800,inactive,0.28 (inactive)
O=[N+]([O-])c1ccc(CSc2ncnc3c2ncn3[C@@H]2O[C@H](CO)[C@H](O)C2O)cc1 (some centres not stated),-0.085 h (inactive),-4% (inactive),0.9 (inactive),1.12 (inactive),0.942,10500,9340,inactive,1.67 (inactive)
CCC(=O)N1CCN(C(=O)c2ccccc2)CC1,-0.115 h (inactive),-1% (inactive),1.1 (inactive),0.906 (inactive),1.03,9050,9990,inactive,0.245 (inactive)
CC(C)C[C@H](NC(=O)C1OC1C(=O)O)C(=O)NCCCCN=C(N)N (some centres not stated),-0.035 h (inactive),0% (inactive),1 (inactive),0.999 (inactive),1.62,9550,9560,inactive,0.15 (inactive)
O=c1cc(-c2ccccc2)[nH]c2nc(Cl)ccc12,-0.07 h (inactive),-3% (inactive),1 (inactive),0.977 (inactive),1.95,3650,3740,inactive,-0.5 (inactive)
Nc1ncnc2c1ncn2C1CCCC1,0.035 h (inactive),-6% (inactive),0.9 (inactive),1.02 (inactive),2.13,10400,10200,inactive,-0.07 (inactive)
O=C(O)C1CN(CCCP(=O)(O)O)CCN1 (configuration not stated),0.255 h (inactive),1% (inactive),1 (inactive),0.99 (inactive),1.52,10000,10100,inactive,0.45 (inactive)
COc1cc(/C=C(\C#N)C(=O)c2ccc(O)c(O)c2)cc(I)c1O,0.035 h (inactive),37% (active),0.9 (inactive),0.957 (inactive),1.26,9980,10400,inactive,0.8 (inactive)
COc1ccc2c(c1)c(CC(=O)O)c(C)n2C(=O)c1ccccc1,0.15 h (inactive),-2% (inactive),1 (inactive),1.07 (inactive),1.77,9380,8810,inactive,1.18 (inactive)
CCCCOC(=O)NS(=O)(=O)c1sc(CC(C)C)cc1-c1ccc(Cn2c(CC)nc3c(C)cc(C)nc32)cc1,-0.005 h (inactive),-1% (inactive),1 (inactive),0.772 (inactive),0.69,4700,6080,inactive,-1.28 (inactive)
O=C(O)/C=C/c1cnc[nH]1,-0.135 h (inactive),-2% (inactive),1 (inactive),1.01 (inactive),2.13,10700,10600,inactive,0.495 (inactive)
Cc1cccc(C)c1OCC(N)C(C)C (configuration not stated),-0.08 h (inactive),-3% (inactive),1 (inactive),1.09 (inactive),0.766,11200,10300,inactive,-0.425 (inactive)
Nc1ncnc2c1ncn2[C@@H]1O[C@H](COP(=O)(O)OP(=O)(O)OP(=O)(O)OP(=O)(O)OC[C@@H]2O[C@H](n3cnc4c(N)ncnc43)C(O)[C@@H]2O)[C@H](O)C1O (some centres not stated),0.05 h (inactive),3% (inactive),1 (inactive),0.899 (inactive),1.4,8750,9730,inactive,4.53 (active)
COc1ccc2c(c1)c(CC(=O)O)c(C)n2Cc1ccc(Cl)cc1,0 h (inactive),0% (inactive),1 (inactive),0.957 (inactive),1.52,8600,8990,inactive,2.23 (active)
CCN1C(=O)C=CC1=O,0.135 h (inactive),-3% (inactive),1 (inactive),0.985 (inactive),1.06,9620,9760,inactive,-0.99 (inactive)
c1ccc(CN2CCC3(CCCc4ccccc43)CC2)cc1,0 h (inactive),-3% (inactive),1 (inactive),1.19 (inactive),0.602,7360,6160,inactive,-1.27 (inactive)
COc1cccc2c1[C@@H]1CN(CCCCn3c(=O)[nH]c4c(sc5ncc(-c6ccccc6)nc54)c3=O)C[C@@H]1CO2,-0.035 h (inactive),-5% (inactive),0.9 (inactive),1.07 (inactive),1.42,6250,5860,inactive,-1.02 (inactive)

SMILES,period change [1],inhibition [2],fluorescence ratio (interference) [3],"fold change [4, 7]","fold change [4, 8]","cell count [4, 9]","cell count [4, 10]",outcome [5],z-score [6]
CC(N)(Cc1ccc(O)cc1)C(=O)O (configuration not stated),-0.14 h (inactive),-1% (inactive),0.9 (inactive),1 (inactive),0.646,9440,9440,inactive,1.32 (inactive)
NC(=O)C1=CN(C2OC(COP(=O)(O)OP(=O)(O)OC[C@H]3O[C@@H](n4cnc5c(N)ncnc54)C(OP(=O)(O)O)[C@H]3O)C(O)C2O)C=CC1 (some centres not stated),-0.03 h (inactive),-4% (inactive),1 (inactive),1.07 (inactive),1.18,9810,9130,inactive,1.12 (inactive)
CC(O)C(O)[C@H]1CNc2nc(N)[nH]c(=O)c2N1 (some centres not stated),-0.26 h (inactive),-4% (inactive),1 (inactive),0.979 (inactive),1.26,10500,10800,inactive,0.515 (inactive)
NC/C=C\C(=O)O,0.03 h (inactive),-3% (inactive),1 (inactive),1.03 (inactive),1.8,9360,9050,inactive,-1.38 (inactive)
N.N.O=C(O)C1(C(=O)O)CCC1.[Pt+2],0.07 h (inactive),-3% (inactive),1 (inactive),1.04 (inactive),1.42,6330,6070,inactive,-0.53 (inactive)
CCC1(O)CC2CN(CCc3c([nH]c4ccccc34)[C@@](C(=O)OC)(c3cc4c(cc3OC)N(C=O)C3[C@]45CCN4CC=C[C@@](CC)([C@@H](OC(C)=O)[C@]3(O)C(=O)OC)[C@H]45)C2)C1 (some centres not stated),0.81 h (active),2% (inactive),1 (inactive),1.3 (inactive),1.29,1490,1140,inactive,-0.935 (inactive)
CC(N)(C(=O)O)c1ccc(C(=O)O)cc1 (configuration not stated),-0.11 h (inactive),-2% (inactive),1 (inactive),1.05 (inactive),1.27,11100,10600,inactive,0.615 (inactive)
CC(=O)N[C@@H](Cc1c[nH]c2ccccc12)C(=O)OCc1cc(C(F)(F)F)cc(C(F)(F)F)c1,0.005 h (inactive),-3% (inactive),0.9 (inactive),1.03 (inactive),1.8,9980,9690,inactive,-0.03 (inactive)
O=C(O)Cc1c[nH]c2ccc(O)cc12,-0.095 h (inactive),-2% (inactive),1 (inactive),1.08 (inactive),0.669,9930,9210,inactive,0.08 (inactive)
C#CC(N)CCC(=O)O (configuration not stated),0 h (inactive),-1% (inactive),1 (inactive),1.04 (inactive),2.03,10600,10100,inactive,-0.17 (inactive)
N[C@H](C(=O)O)[C@H](O)C(=O)O,-0.095 h (inactive),-1% (inactive),1 (inactive),0.956 (inactive),1.57,9780,10200,inactive,0.175 (inactive)
N[C@H](CO)C(=O)O,-0.02 h (inactive),-3% (inactive),1 (inactive),0.97 (inactive),2.63,10300,10600,inactive,0.31 (inactive)
CN1CCC2(CCN3CCc4c(oc5ccccc45)C3C2)N(C)C1=O (configuration not stated),0.125 h (inactive),3% (inactive),1 (inactive),1.04 (inactive),0.751,7560,7300,inactive,-0.87 (inactive)
COC(=O)C(C)(N)Cc1ccc(O)cc1 (configuration not stated),-0.015 h (inactive),-3% (inactive),1 (inactive),1.04 (inactive),1.45,10900,10400,inactive,0.39 (inactive)
C=C1C(=O)O[C@@H]2[C@H]3O[C@]3(C)CCC=C(C)CC[C@@H]12,-0.22 h (inactive),-6% (inactive),1 (inactive),1.05 (inactive),1.06,5750,5500,inactive,-1.27 (inactive)
CCCn1c(=O)c2[nH]c(-c3ccc(S(=O)(=O)O)cc3)nc2n(CCC)c1=O,-0.005 h (inactive),0% (inactive),1 (inactive),0.978 (inactive),2.81,10100,10400,inactive,0.43 (inactive)
